We go through five molecules from PubChem BioAssay (EPA / NIEHS).

Assay [1] is described as follows: CCTE_Mundy_HCI_Cortical_Synap_Neur_Matur_NeuriteSpotCountPerNeuriteLength: CCTE's Synaptogenesis and Neurite Maturation Assay in rat cortical cells for Neurite Spot Count per Neurite Length, Mundy Lab (AID 2284210). The gist of the method:
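Rat primary cortical cultures, glia arrested with AraC at DIV 5, were dosed with media change at DIV 7 and fixed at DIV 12. Synaptophysin puncta per MAP2-labelled neurite length were quantified by high-content imaging versus DMSO.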

Assay [2] in a line: CCTE_Mundy_HCI_Cortical_NOG_NeuriteLength: CCTE's Neurite Outgrowth Assay in rat cortical cells for Neurite Length, Mundy Lab (AID 2284213).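 On AC50: neurites imaged about 48 to 50 h after chemical exposure began.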 The procedure, abridged: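 Neurite length was read by high-content imaging of βIII-tubulin-labelled neurites in rat primary cortical cultures. Activity was fitted relative to DMSO.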
The nature of assay [3]: CCTE_Mundy_HCI_Cortical_Synap_Neur_Matur_NeuriteLength: CCTE's Synaptogenesis and Neurite Maturation Assay in rat cortical cells for Neurite Length, Mundy Lab (AID 2284214). The gist of the method: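 Neurite length in rat primary cortical cultures is imaged after MAP2, synaptophysin and Hoechst staining. Dosing starts DIV 7, ending DIV 12; DMSO serves as negative control and baseline.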

A short description of assay [4]: CCTE_Mundy_HCI_Cortical_Synap_Neur_Matur_NeuriteSpotCountPerNeuron: CCTE's Synaptogenesis and Neurite Maturation Assay in rat cortical cells for Neurite Spot Count per Neuron Count, Mundy Lab (AID 2284215). The gist of the method:
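Rat cortical primary cultures; AraC DIV 5 to arrest glia; dosing + media change DIV 7; fixed DIV 12. Anti-MAP2/anti-synaptophysin, Hoechst nuclei; HCI puncta count per neuron, positive fitting direction vs DMSO.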

A short description of assay [5]: TAMU_PeakParms_SingleDonor1434_Chronotropy: Texas A&M University (TAMU) 1.5-hr Human Induced Pluripotent Stem Cell (iPSC)-derived Cardiomyocytes Calcium (Ca+2) Flux Assay for Cardiotoxicity: Chronotropy (changes in peak frequency) (AID 2284217). The conditions noted are these: actives raise or lower the signal. The gist of the method: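 Beat rate, as mean Ca2+-flux peak frequency, was read from donor 1434 iPSC cardiomyocytes 90 min after exposure to 0.2–100 uM test chemical (0.5% DMSO). Wells that stopped beating were excluded; EC05 from bidirectional DMSO-referenced fitting.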

Assay [6] can be described thus: CCTE_Mundy_HCI_Cortical_Synap_Neur_Matur_SynapseCount: CCTE's Synaptogenesis and Neurite Maturation Assay in rat cortical cells for Synapse Count, Mundy Lab (AID 2284218). The procedure, abridged: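 Synapse count per neuron is measured in rat cortical neurons exposed to chemicals between DIV 7 and DIV 12, with glial growth arrested by AraC at DIV 5. Synaptophysin and MAP2 staining is imaged automatically; activity is fitted relative to DMSO.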

Assay [7] in a line: CCTE_Mundy_HCI_hN2_NOG_NeuriteLength: CCTE's Neurite Outgrowth Assay in human hN2 cells for Neurite Length, Mundy Lab (AID 2284220; active means hit-call score of the fitted dose curve at least 0.9, where 1 is the maximum). The procedure, abridged: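 Using βIII-tubulin immunofluorescence and Hoechst nuclear counterstain, this component quantifies neurite length in hNP1-derived neurons.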
Assay [8] can be described thus: CCTE_Mundy_HCI_hN2_NOG_NeuronCount: CCTE's Neurite Outgrowth Assay in human hN2 cells for Neuron Count, Mundy Lab (AID 2284221; active means hit-call score of the fitted dose curve at least 0.9, where 1 is the maximum). The gist of the method:
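Read-out is the number of betaIII-tubulin-positive neurons imaged by automated high-content analysis, with DMSO as negative control.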

The nature of assay [9]: CCTE_Mundy_HCI_Cortical_Synap_Neur_Matur_CellBodySpotCount: CCTE's Synaptogenesis and Neurite Maturation Assay in rat cortical cells for Cell Body Spot Count, Mundy Lab (AID 2284223). The gist of the method:
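Rat cortical neurons; AraC @ DIV 5; dose + media change DIV 7; fix DIV 12; anti-MAP2/anti-synaptophysin IF, Hoechst; HCI count of soma synaptophysin puncta/neuron; DMSO = negative control.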

The nature of assay [10]: CCTE_Mundy_HCI_hNP1_Pro_ResponderAvgInten: CCTE's Proliferation Assay in human neuroprogenitor cells, Mundy Lab (AID 2284224; active means hit-call score of the fitted dose curve at least 0.9, where 1 is the maximum;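 further: human neural progenitor cells hNP1 derived from WA09 embryonic stem cells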). The procedure, abridged: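 Human neuroprogenitors (hNP1, WA09 lineage) receive test chemical after 40 to 44 hours of attachment. A four-hour BrdU pulse begins twenty hours later, followed by fixation and high content imaging; signal is referenced to DMSO controls.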

A short description of assay [11]: UKN2_HCS_IMR90_neural_migration: University of Konstanz (UKN) Leist Lab Neural Crest Cell Migration Assay in human induced IMR90 Pluripotent Stem Cells (UKN2) (AID 2284204). The conditions noted are these: actives raise or lower the signal. The gist of the method: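 iPSC-derived IMR90 neural crest cells on PLO/laminin/fibronectin were seeded around silicone stoppers; after stopper removal, migration in N2-S medium with EGF and FGF ran 24 h before 24 h chemical exposure. Calcein-AM/Hoechst high-content imaging; bidirectional fit versus DMSO.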

Assay [12] can be described thus: IUF_NPC1b_proliferation_BrdU_72hr: Leibniz Research Institute for Environmental Medicine (IUF) 72-hour Neural Progenitor Cell Bromodeoxyuridine (BrdU) Proliferation Assay (NPC1b) (AID 2284207). The procedure, abridged:
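hNPC spheres (primary, GW 16-19 fetal cortex), single sphere/well, EGF+FGF medium; 72 h compound, no renewal; BrdU pulse last 16 h; luminescent ELISA; activity vs DMSO baseline; growth-factor withdrawal as positive control.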

The nature of assay [13]: IUF_NPC1a_proliferation_area_72hr: Leibniz Research Institute for Environmental Medicine (IUF) 72-hour Neural Progenitor Cell Proliferation Area Assay (NPC1a) (AID 2284208). The gist of the method:
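Spheres of 0.3 mm are plated singly in growth-factor medium and exposed from day 0. After three days at 37C and 5% CO2, sphere area is measured by phase contrast imaging, with activity referenced to DMSO.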

A short description of assay [14]: IUF_NPC1_viability_72hr: Viability Assessment at 72 hours in the Leibniz Research Institute for Environmental Medicine (IUF) Neural Progenitor Cell Proliferation Assay (NPC1) (AID 2284209). The gist of the method:
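Each well receives one 0.3 mm progenitor sphere from fetal brain cortex; test chemical is added at plating and left three days. Viability comes from alamar blue fluorescence, multiplexed with LDH and BrdU readouts in the same well.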

A short description of assay [15]: CCTE_Mundy_HCI_Cortical_Synap_Neur_Matur_BPCount: CCTE's Synaptogenesis and Neurite Maturation Assay in rat cortical cells for Branch Point Count, Mundy Lab (AID 2284211). The gist of the method:
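Branch point number is quantified by automated imaging of fluorescently labelled neurites and synapses in rat primary cortical neurons exposed from DIV 7 to DIV 12. Activity is analysed relative to DMSO negative control.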

Assay [16] is described as follows: CCTE_Mundy_HCI_hN2_NOG_NeuriteCount: CCTE's Neurite Outgrowth Assay in human hN2 cells for Neurite Count, Mundy Lab (AID 2284219; active means hit-call score of the fitted dose curve at least 0.9, where 1 is the maximum). The procedure, abridged: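 In this morphology assay, hNP1-derived neurons received test chemical 2 h post-plating and were fixed two days later in warm paraformaldehyde/sucrose containing Hoechst 33342. Neurites, labelled by rabbit anti-βIII-tubulin (1:800) and Alexa Fluor-488 (1:500), were counted automatically.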

A short description of assay [17]: CCTE_Mundy_HCI_Cortical_Synap_Neur_Matur_NeuriteCount: CCTE's Synaptogenesis and Neurite Maturation Assay in rat cortical cells for Neurite Count, Mundy Lab (AID 2284222). The gist of the method:
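Rat cortical neurons, 96-well; AraC DIV 5; chemical + media change DIV 7; end DIV 12. Fix PFA/Hoechst, anti-MAP2 + anti-synaptophysin IF. HCI neurite count vs DMSO baseline.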

Assay [18] is described as follows: BSK_BT_PBMCCytotoxicity: PBMC Cytotoxicity Assessment in the BioMAP Diversity Plus: BT Assay (AID 2284225).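 Further: PBMC viability measured by Alamar Blue dye reduction fluorescence.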 Particulars: primary human B cells with PBMC. The procedure, abridged:
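75,000 cells/well; cpd 1 h → SEB + TSST-1 (20 ng/mL final each) → 90 h → Alamar Blue 6 h → fluor. 546/580 nm. DMSO = neg. control/baseline.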

Read-out in assay [19]: Secreted IgG (sIgG), gene 3500
Briefly: BSK_BT_sIgG: BioMAP Diversity Plus: BT Assay for Secreted IgG (sIgG) Biomarker Activity (AID 2284226). Particulars: primary human B cells with PBMC. The gist of the method: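 Secreted IgG from a human primary B cell–PBMC co-culture was measured by ELISA 24 hours after dosing, with DMSO defining baseline activity.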

Assay [20] can be described thus: CCTE_Mundy_HCI_Cortical_NOG_NeuriteCount: CCTE's Neurite Outgrowth Assay in rat cortical cells for Neurite Count, Mundy Lab (AID 2284212).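 Further: cells fixed about two days after chemical exposure began.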 The procedure, abridged:
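Neurite number per cell from high-content imaging of betaIII-tubulin immunostaining, with Hoechst nuclear counterstain.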

Several values for one entry are separate records, joined by “and”; a condition that tells them apart may be missing. Equal values may be shown once. Records with an inconclusive call do not appear. Some compounds were tested as several samples or in several runs, with calls that do not always agree. Activity calls are given as the source filed them. How the source made its calls, unless noted: active means hit-call score of the fitted dose curve at least 0.9, where 1 is the maximum; inactive means score below 0.9.

As a reminder, the AC50 is the concentration giving half of the maximal activity seen. As to `ClC1=C(Cl)[C@]2(Cl)[C@@H]3[C@@H]4C[C@@H]([C@H]5O[C@@H]45)[C@@H]3[C@@]1(Cl)C2(Cl)Cl`, the AC50 in assay [1] is 25.5 µM (active); in [2], 8.83 µM (active); in assay [3] it was 12.8 µM (active); in assay [4] it was 13 µM (active); in assay [5] it was 4.73 µM (active); in [6], 13.2 µM (active). Besides, the values for the concentration at half-maximal activity (AC50) in assay [8], in [9] and in [10] were 50 µM (active), 24 µM (active) and 25.2 µM (active), respectively. Besides, the molecule was classed as inactive in assay [7].

As for `CCOP(=S)(OCC)SCSC(C)(C)C`, the molecule was classed as inactive in assay [11], in assay [12], in [13], in assay [14], in assay [1] and in [16]. Further, the molecule was classed as inactive in assay [7], in [8], in assay [17], in assay [9] and in assay [10]. Also, the AC50 in [1] was 23 µM (active); in [15] it was 80.7 µM (active) and 23.2 µM (active); in [2], 91 µM (active) and 79.2 µM (active); in assay [3], 81.5 µM (active) and 17.5 µM (active); in [4], 81 µM (active) and 22.9 µM (active); in [6], 79.7 µM (active) and 22.9 µM (active). The results for the AC50 in assay [17] and in assay [9] were 22.5 µM (active) and 22.9 µM (active), respectively.

On to `NS(=O)(=O)C(F)(F)C(F)(F)C(F)(F)C(F)(F)C(F)(F)C(F)(F)C(F)(F)C(F)(F)F`, for which the result in assay [18] was inactive. The AC50 in assay [19] is 23.8 µM (active) and 45.3 µM (active).

With `O=S(=O)(O)C(F)(F)C(F)(F)C(F)(F)C(F)(F)C(F)(F)C(F)(F)F`, the molecule was called inactive in assay [11], in assay [12], in [13], in assay [14], in assay [1] and in assay [15]. In addition, the molecule was classed as inactive in assay [20], in assay [2], in assay [3], in assay [4], in assay [6] and in [17]. Moreover, the result in assay [9], in assay [10], in [18] and in assay [19] was inactive.

On to `COc1ccc(O)c(C(C)(C)C)c1`, for which the molecule was classed as inactive in assay [1], in assay [15], in assay [20], in assay [2], in assay [3] and in [4]. In addition, the call in [6], in assay [17], in [9] and in [10] was inactive.
